In this assay the target is Acyl-protein thioesterase 2 (Homo sapiens) (UniProt O95372). Nature of the assay: LYPLA2 enzyme kinetics with inhibitors – biochemical, substrate-based fluorescence, Ki, Km, Vmax, late-stage follow-up (AID 652001). The conditions noted are these: recombinant LYPLA2, resorufin acetate hydrolysis fluorescence, measured here: LYPLA2 (no test compound); Km: enzyme Km; Vmax: enzyme Vmax.
Sequence of Acyl-protein thioesterase 2 (Homo sapiens) (O95372 whole entry, looked up): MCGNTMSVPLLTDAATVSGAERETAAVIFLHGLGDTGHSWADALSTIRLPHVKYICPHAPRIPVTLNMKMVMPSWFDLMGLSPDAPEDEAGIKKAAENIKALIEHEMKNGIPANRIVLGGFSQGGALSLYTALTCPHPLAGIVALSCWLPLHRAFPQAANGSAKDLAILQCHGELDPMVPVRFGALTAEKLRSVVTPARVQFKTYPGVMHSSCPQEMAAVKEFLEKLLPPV

Usually Km stands for the substrate concentration at which the rate is half of its maximum. Regarding `COc1ccc(N2CCN(C(=O)c3cc4c(s3)-c3ccccc3S(=O)(=O)C4)CC2)cc1`, the Km turned out to be 24.4 µM and the Vmax is 13.8 nM.
